Screens from PubChem.
TTR transcr act: TTR transcription activators in neuroblastoma reporter cells, primary screen, cell-based, luminescence, SH-SY5Y, TTR promoter Gaussia luciferase; 100% = recombinant luciferase protein wells; activation, % at 16.7 µM; hit rate 1.3% among 92,000; AID 1117267, 2014;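 active = activation above the mean of all tested compounds plus 3 SD, cut at about 9.5% in these data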;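 note: cells exposed to compounds for one day before reading; 0% = median of all test compound wells on the plate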
HuH7 TTR inh: TTR promoter reporter inhibitors in hepatoma cells, counter-screen for TTR transcription activator project, cell-based, luminescence, HuH7 hepatoma; shares compounds with TTR transcr act; HuH7 TTR promoter-Gaussia luciferase reporter; inhibition, % at 16.7 µM; hit rate 4% among 1,100; AID 1117279, 2014;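 active = average inhibition above the solvent-only control wells' mean plus 3 SD, cut at about 15% in these data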;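 note: 0% = cells with DMSO only and 100% = cells with inhibitor control FD; inhibitors lower well luminescence so higher value means more inhibition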
TTR act confirm: TTR transcription activators, retest, confirmation, cell-based, luminescence, SH-SY5Y, triplicate. 1,100 tested, under 10 active. AID 1117280, 2014. shares compounds with TTR transcr act. activation, % at 16.7 µM. SHSY5Y TTR promoter Gaussia luciferase; 100% = purified Lucia enzyme wells, no cells;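 active = mean activation above a set limit taken from the earlier primary screen, cut at about 11% in these data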;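 note: 0% = DMSO-treated cells and 100% = recombinant Lucia luciferase without cells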
Starred values were filed as active, the others as inactive. Shown is part of a subset that was picked to be rich in hits.

Results for Cc1ccc(OCCOc2c(Cl)cc(Cl)cc2Cl)c([N+](=O)[O-])n1 ?
TTR transcr act: 2

What do the screens show for `Cc1c(C(=O)N2CCN(S(=O)(=O)c3ccccc3)CC2)oc2ccc(Br)cc12`?
TTR transcr act: 31*; HuH7 TTR inh: -19; TTR act confirm: 0

Results for Cc1cc(C)n(C(=O)Cn2nc(C)c(Cl)c2C)n1 ?
TTR transcr act: 1

What do the screens show for `Cn1c(=O)c(C(=O)CN2CC(=O)Nc3ccccc32)c(N)n(Cc2ccccc2)c1=O`?
TTR transcr act: 1

What do the screens show for `Cc1oc(-c2ccccc2)cc1C(=O)NC1CCN(Cc2ccccc2)CC1`?
TTR transcr act: 9.8*; HuH7 TTR inh: 0; TTR act confirm: 0

How did Cc1ccc(C(=O)CCC(=O)NN2C(=O)NC3(CCCCC3)C2=O)cc1 do in these assays?
TTR transcr act: -2

How did CCOC(=O)[C@]12CCCC3=C1N(CCC3)C(=O)[C@@H](CC(=O)NCc1cccc(C(F)(F)F)c1)C2 do in these assays?
TTR transcr act: -2

Results for CCn1c(C(O)c2cc(OC)c(OC)c(OC)c2)nc2ccccc21 (stereo not given) ?
TTR transcr act: 3

What do the screens show for `COC(=O)[C@H]1C[C@@]2(CC=C(C)C)c3ccccc3N(C(=O)OC(C)(C)C)[C@H]2N1C(=O)OC(C)(C)C`?
TTR transcr act: -1

What do the screens show for `Cc1ccccc1Cn1cc(COC(=O)N(C)Cc2ccccc2)nn1`?
TTR transcr act: 12*; HuH7 TTR inh: 18*; TTR act confirm: -1

Results for Cn1c(=O)c(-c2ccccc2)c(O)c2ccccc21 ?
TTR transcr act: -1

What do the screens show for `COc1cc(-c2cc(C(=O)NN3CCN(C)CC3)c3ccccc3n2)cc(OC)c1OC`?
TTR transcr act: 36*; HuH7 TTR inh: -11; TTR act confirm: 3

What do the screens show for `O=C1[C@H](c2ccccc2)[C@@H](c2ccncc2)N1c1ccncc1`?
TTR transcr act: 0

Results for Cc1cc(C)n(C(=O)CNc2cccc(Cl)c2C)n1 ?
TTR transcr act: 11*; HuH7 TTR inh: -14; TTR act confirm: -1

What do the screens show for `O=C(NC1CCN(Cc2ccccc2)CC1)c1ccccc1OCc1ccccc1`?
TTR transcr act: -3

How did COC(=O)c1ccc(CN2CCN(CC=C(C)C)C(CCO)C2)cc1 (stereo not given) do in these assays?
TTR transcr act: 3

How did CC1=C(C(=O)N2CCOCC2)CC(CC(=O)NCCc2ccccn2)C(=O)N1CCC1=CCCCC1 (stereo not given) do in these assays?
TTR transcr act: -1

Results for CC[n+]1c(C)sc2c(C)cc(C)cc21 ?
TTR transcr act: 26*; HuH7 TTR inh: -3; TTR act confirm: 0

Results for CCCOc1ccc(N2C(=O)CC(SC(=NC)Nc3ccc(F)cc3)C2=O)cc1 (stereo not given) ?
TTR transcr act: 0

Results for CCn1c(C(O)c2cccc(OC)c2OC)nc2ccccc21 (stereo not given) ?
TTR transcr act: 6

How did Cc1ccc(/C=C/C2=NN(Cc3ccc(Cl)c(Cl)c3)C(=O)CC2)cc1 do in these assays?
TTR transcr act: 13*; HuH7 TTR inh: 7; TTR act confirm: 0

How did CCOC(=O)N1CCN(C(=O)C[C@H]2C(=O)N(CCCOC)C3=CCCC[C@@]32C(=O)OCC)CC1 do in these assays?
TTR transcr act: 0

How did CC(=O)Nc1ccc(S(=O)(=O)N2CCN=C2SCc2cccnc2)cc1 do in these assays?
TTR transcr act: -1

How did CCCNC(=O)c1ccc(N2CCC3(CC2)CC(c2ccccc2)=NO3)c(NC(=O)c2ccco2)c1 do in these assays?
TTR transcr act: 19*; HuH7 TTR inh: 19*; TTR act confirm: -2

How did Cc1cc(C(=O)N/N=C/c2cccc(OC(=O)c3cccc(Br)c3)c2)n[nH]1 do in these assays?
TTR transcr act: -2

How did COc1ccc(F)cc1-c1cc(C(C)=O)c2n(c1=O)CCC2 do in these assays?
TTR transcr act: 1

How did CN1CCN(c2ccc([N+](=O)[O-])cc2C(=O)c2ccccc2)CC1 do in these assays?
TTR transcr act: -2

What do the screens show for `C[C@H]1[C@@H](OC(=O)NC2CCC2)CC[C@@]23CCCN2C(=O)CCC[C@@H]13`?
TTR transcr act: 0

How did CC(C)CNC(=S)NC(=O)c1csc([N+](=O)[O-])c1 do in these assays?
TTR transcr act: -2

What do the screens show for `Cn1c(=O)c2cccnc2c(=O)n1C`?
TTR transcr act: -2

What do the screens show for `CCN(CC)C(=O)C1=C(C)N(CCC2=CCCCC2)C(=O)C(CC(=O)NCCCCc2ccccc2)C1` (stereo not given)?
TTR transcr act: -2

Results for CC(O)CCC(=O)NNC1CC(=O)N(c2ccccc2)C1=O (stereo not given) ?
TTR transcr act: 3

What do the screens show for `N=c1c2c(ccn1CCCCc1ccccc1)Oc1ccc3ccccc3c1C2c1ccccc1` (stereo not given)?
TTR transcr act: -1

Results for Cc1cccc(CSc2nnc(NC(=O)c3ccco3)s2)c1 ?
TTR transcr act: 2

How did CCCC[C@H]1C2CC(OC(=O)Nc3ccccc3C(F)(F)F)C(C2)[C@H]2CCCCN21 (stereo not given in full) do in these assays?
TTR transcr act: -1

How did CCCNc1nc(-c2cc(-c3ccc(Cl)cc3)on2)cc(C(C)C)n1 do in these assays?
TTR transcr act: 12*; HuH7 TTR inh: -12; TTR act confirm: 0

What do the screens show for `COc1ccccc1NC(=O)CCC(=O)c1ccc(-c2ccccc2)cc1`?
TTR transcr act: -3

What do the screens show for `O=C(NC1CCN(Cc2ccccc2)CC1)c1ccccc1Cl`?
TTR transcr act: 1

What do the screens show for `Cc1cc(NC(=O)CCCn2nc([N+](=O)[O-])cc2C)no1`?
TTR transcr act: 2

Results for NC(=O)c1c(N)[nH]c(C(=O)c2ccccc2)c1-c1cccc2ccccc12 ?
TTR transcr act: 3

Results for COC(=O)[C@]12C[C@H](CC(=O)NCc3cccc(C(F)(F)F)c3)C(=O)N(Cc3ccccc3)C1=C[C@H](COCc1ccccc1)O[C@@H]2C ?
TTR transcr act: 0

Results for CC1=NN(Cc2ccccc2)C(=O)C1 ?
TTR transcr act: -2

How did Cc1ccc(NC(=O)c2scc3c2CCCC3)cc1 do in these assays?
TTR transcr act: 22*; HuH7 TTR inh: 10; TTR act confirm: -2

Results for CN(CCCOC(=O)c1cccs1)C1CN(Cc2cn(Cc3ccccc3Cl)nn2)S(=O)(=O)C1 (stereo not given) ?
TTR transcr act: -1

How did CC(C)OP(=O)(O)C(C)NC(=O)OCc1ccccc1 (stereo not given) do in these assays?
TTR transcr act: -2

Results for S=C(Nc1ccc(Cl)c(Cl)c1)Nc1nnc(-c2ccncc2)s1 ?
TTR transcr act: 1

How did O=C(c1c[nH]c(C(=O)N2CCN(c3ccccc3F)CC2)c1)c1cccc(Cl)c1Cl do in these assays?
TTR transcr act: -3

How did Cc1ccc(/C=N/NC(=O)c2csc(C)c2)o1 do in these assays?
TTR transcr act: 23*; HuH7 TTR inh: 16*; TTR act confirm: -2

What do the screens show for `CCCCC(=O)Nc1ccnc(-c2cccnc2)n1`?
TTR transcr act: 0
